Sampled rows, rich in hits. Any-hit rate of the full collection: about 9.7%.
BAP1 block: blocks human BAP1 ubiquitin-AMC hydrolysis. Q92560. recombinant BAP1, Ub-AMC hydrolysis fluorescence kinetic; stronger effect = lower value. calls only at 20 µM. 0.48% of 72,000 active;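 active means activity remaining at or below 50% of control, provided the compound also passes the data quality filters; inactive means the rest, including low values that fail the filters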;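 further: 100% = DMSO wells rate and 0% = substrate alone blank rate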
A340 absorber: compounds absorbing at 340 nm; compound absorbance at 340 nm, fold over control; 65,000 tested, under 10 active; fold change at 10 µM;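 active means at 10 µM dose, initial 340 nm absorbance at least 2 fold that of control wells; inactive means change under 2 fold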;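 further: initial absorbance extrapolated from kinetic A340 decline of NADH oxidation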
WNV NS2B-NS3 inh: blocks West Nile virus NS2B-NS3 protease activity | P06935 | WNV NS2B-NS3 protease, fluorogenic substrate Ex360/Em465; stronger effect = lower value | z-score (concentration not given with the values) | 0.18% of 65,000 active | AID 577; in the data active means z-score below about -3
M1 antagonist: blocks the rat M1 muscarinic receptor response to acetylcholine | CHO-M1 cells, Fluo-4 calcium, ACh EC80 antagonist mode; stronger effect = lower value | P08482 | B-score at 10 µM | 3.4% of 64,000 active;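 active means calcium fluorescence response, raw or row-and-column corrected B-score, differing from the plate sample mean either way at a set confidence level, mostly lower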
Fluor 339 460: intrinsic fluorescence of library compounds, ex339/em460 – biochemical, MLSMR library, data from DPM-DC assay, artefact control, profiling panel; compound autofluorescence, ex339/em460 nm, NADH buffer; stronger effect = higher value; 1 = no-compound wells, NADH background; fluorescence fold increase at 10 µM; AID 709; 5.5% of 65,000 active;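 active means at 10 µM, mean starting fluorescence two-fold or more over control wells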;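 further: signal is the first read of a kinetic run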
M1 ag: M1 muscarinic receptor agonism; CHO-M1 cells, Fluo-4 calcium fluorescence, agonist mode; stronger effect = higher value; B-score at 10 µM; 3% of 64,000 active;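 active means fluorescence rise, raw or as B-score row- and column-corrected plate score, outside the 99.7% band of its plate's samples, either direction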
BAP1 inh conf: BAP1 (human) enzyme inhibition, confirmed. shares compounds with BAP1 block. purified BAP1, Ub-ethyl ester hydrolysis, HPLC; stronger effect = lower value. % of control activity, % at 20 µM. 8% of 310 active. AID 753;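 active means percent of control activity at or below 60%; inconclusive means HPLC trace unusable from injection failure or solvent front hiding peaks; inactive means the rest, plus ubiquitin peak ratio over a set limit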
* hit, by the source's call; i = inactive; u = inconclusive; x = not tested or not shown; + = active, no number.

SMILES	BAP1 block	A340 absorber	WNV NS2B-NS3 inh	M1 antagonist	Fluor 339 460	M1 ag	BAP1 inh conf
N#Cc1nc(COc2cccc(Cl)c2)oc1N1CCCC1	i	1.04	-0.53	0.0241	1.08	-0.0283	x
CCOC(=O)c1c(C)oc2c1cc(O)c1ccccc12	+	1	-0.19	0.111	1.29	0.591	78.8
O=C(Nc1nnc(-c2ccco2)s1)C1CCN(S(=O)(=O)c2ccc(Cl)cc2)CC1	+	1.01	0.92	-0.576	1.24	-0.394	u
COc1nc(-c2ccc(Cl)cc2)ccc1-c1noc(-c2ccco2)n1	x	1.09	0.81	0.666	1.71	0.859	x
CCOC(=O)CSc1nc2cc(OC)ccc2cc1C#N	+	1.02	-0.6	-0.009	1.79	-0.0207	118.3
CCc1ccccc1NC1=C(Cl)C(=O)N(c2cccc(Cl)c2)C1=O	i	x	x	x	x	x	x
CC1CCN(S(=O)(=O)c2ccc(NC(=O)Cn3nnc(-c4ccccc4F)n3)cc2)CC1	+	0.98	0.01	x	1.02	x	134.7
CCOc1cc(S(=O)(=O)N2CCC(Cc3ccccc3)CC2)c(OCC)cc1-n1cnnn1	+	1.01	-0.06	-0.112	1.44	-0.428	88.6
O=C(Nc1nc(-c2cccs2)cs1)c1ccc(S(=O)(=O)N2CCCCC2)cc1	+	1.09	-1.48	-0.562	1.25	0.104	89.1
COc1ccc(Cl)cc1NC(=O)C1c2ccccc2Oc2ccccc21	i	x	x	x	x	x	x
Cc1ccc2c(c1)c1c(n2CC(O)Cn2nc(C)c(Br)c2C)C(=O)CCC1 (stereo not given)	+	1	-0.18	0.0352	1.94	0.743	90.6
CCOC(=O)c1c(NC(=O)c2cccc(N3C(=O)CCC3=O)c2)sc2c1CCC2	i	x	x	x	x	x	x
Cc1ccc(Cn2ncc3c(N4CCN(c5ccccc5C)CC4)ncnc32)cc1	+	1.02	-1.76	-0.175	1.09	0.715	95.0
O=C(Nc1cccc2c1C(=O)c1ccccc1C2=O)c1cccc(F)c1	i	x	x	x	x	x	x
Cc1c(N2C(=O)c3ccc4c5c(ccc(c35)C2=O)CC4)c(=O)n(-c2ccccc2)n1C	+	1.12	-1.02	-0.193	1.5	0.616	65.1
CCOC(=O)C1CCN(S(=O)(=O)c2ccc3c4c(cccc24)C(=O)N3)CC1	+	1.1	0.8	0.267	2.12*	-0.076	120.4
COc1ccc(N(CC(=O)Nc2ccc(F)c(Cl)c2)S(=O)(=O)c2c(C)noc2C)cc1	+	1.01	0.31	-0.00825	1.05	1.48	152.9
COc1cccc(NC(=O)c2ccccc2-c2nc(-c3ccccc3)no2)c1	i	0.97	-0.68	1.27	1.05	0.105	x
NC(=O)c1ccccc1N/C=C/C(=O)c1ccco1	+	1.19	-0.52	-0.00854	1.38	1.05	89.4
Cn1cc(/C=N/n2cnc3scc(-c4ccccc4)c3c2=O)c2ccccc21	+	1.07	-1.05	-0.744	1.12	0.635	91.1
CCOc1cc(C2Nc3cc(C)c(C)cc3NC3=C2C(=O)CC(C)(C)C3)cc(Br)c1OC (stereo not given)	i	x	x	x	x	x	x
COc1ccc(C2C(C(C)=O)=C(C)N=c3s/c(=C\c4ccco4)c(=O)n32)c(OC)c1 (stereo not given)	+	1.1	-0.25	0.827	1.08	-0.362	76.3
COc1c(F)c(F)c(C(=O)Nc2ccc(NC(=O)c3ccco3)cc2)c(F)c1F	x	1.08	-0.02	-0.104	1.24	0	x
COC(=O)C1=C(NC(=O)NC(=O)N(C)S(=O)(=O)c2ccc(C)cc2)CCS1	i	x	x	x	x	x	x
C=CCn1c(CCNC(=O)c2ccccc2F)nnc1SCC(=O)Nc1nc(C)cs1	+	1.05	1.25	-0.603	1.14	0.526	113.1
CC1CCCN(CCCNC(=O)C2CC(=O)N(c3ccc(F)c(Cl)c3)C2)C1 (stereo not given)	i	0.99	-1.01	0.242	1.09	-0.213	x
CC1=C(C(=O)OCCCCl)C(c2ccc(C)cc2)NC(=O)N1 (stereo not given)	i	x	x	x	x	x	x
Cn1c(-c2c(N)n(C3CCCC3)c3nc4ccccc4nc23)nc2ccccc21	+	1.08	2.99	0.209	3.82*	-0.572	160.3
Cc1cccc(-c2cc3nc4c(c(N5CCOCC5)n3n2)CCCC4)c1	+	1	-1.59	-0.835	1.32	0.531	118.1
CCN(CC)c1ccc(/C=N/n2nnnc2N)c(O)c1	i	1.03	0.43	-0.448	1.71	1.11	x

Bioassay records from PubChem BioAssay.
